Experiment [1] concerns the target Nuclear receptor coactivator 3 (Homo sapiens) (UniProt Q9Y6Q9). In words: SRC3 coactivator transcriptional activity inhibitors, confirmation, cell-based, luminescence, quadruplicate (AID 588792;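 active means mean inhibition over 43.08%, the solvent-only control mean plus 3 SD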;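 further: 0% = DMSO treated cells and 100% = gossypol at 36 µM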). The settings on record: HEK293 GAL4-SRC3 luciferase reporter, at 3.6 µM, active compounds read high. On the technique in general: In a reporter assay the amount or activity of a reporter protein is the signal.

The subject of experiment [2] is transactivating tegument protein VP16 (Human herpesvirus 1), Gal4-VP16 luciferase reporter. In words: VP16 transactivation inhibitors, counter-screen for SRC3 inhibitor project, cell-based, luminescence, high throughput (AID 588794). The settings on record: mammalian cells, VP16-driven luciferase reporter luminescence; at 3.6 µM; active compounds read high.

From PubChem BioAssay come the findings set out here.

In general, inhibition refers to the change of the read-out against control, counted positive when it falls.

Values without a mark were called inactive. The source made the active and inactive calls. Unless noted, no stated cut-off is given here; in the data, active means inhibition above about 30%; inactive means the rest.

Sequence of Nuclear receptor coactivator 3 (Homo sapiens) (Q9Y6Q9 whole entry, looked up, the tested form may be a part): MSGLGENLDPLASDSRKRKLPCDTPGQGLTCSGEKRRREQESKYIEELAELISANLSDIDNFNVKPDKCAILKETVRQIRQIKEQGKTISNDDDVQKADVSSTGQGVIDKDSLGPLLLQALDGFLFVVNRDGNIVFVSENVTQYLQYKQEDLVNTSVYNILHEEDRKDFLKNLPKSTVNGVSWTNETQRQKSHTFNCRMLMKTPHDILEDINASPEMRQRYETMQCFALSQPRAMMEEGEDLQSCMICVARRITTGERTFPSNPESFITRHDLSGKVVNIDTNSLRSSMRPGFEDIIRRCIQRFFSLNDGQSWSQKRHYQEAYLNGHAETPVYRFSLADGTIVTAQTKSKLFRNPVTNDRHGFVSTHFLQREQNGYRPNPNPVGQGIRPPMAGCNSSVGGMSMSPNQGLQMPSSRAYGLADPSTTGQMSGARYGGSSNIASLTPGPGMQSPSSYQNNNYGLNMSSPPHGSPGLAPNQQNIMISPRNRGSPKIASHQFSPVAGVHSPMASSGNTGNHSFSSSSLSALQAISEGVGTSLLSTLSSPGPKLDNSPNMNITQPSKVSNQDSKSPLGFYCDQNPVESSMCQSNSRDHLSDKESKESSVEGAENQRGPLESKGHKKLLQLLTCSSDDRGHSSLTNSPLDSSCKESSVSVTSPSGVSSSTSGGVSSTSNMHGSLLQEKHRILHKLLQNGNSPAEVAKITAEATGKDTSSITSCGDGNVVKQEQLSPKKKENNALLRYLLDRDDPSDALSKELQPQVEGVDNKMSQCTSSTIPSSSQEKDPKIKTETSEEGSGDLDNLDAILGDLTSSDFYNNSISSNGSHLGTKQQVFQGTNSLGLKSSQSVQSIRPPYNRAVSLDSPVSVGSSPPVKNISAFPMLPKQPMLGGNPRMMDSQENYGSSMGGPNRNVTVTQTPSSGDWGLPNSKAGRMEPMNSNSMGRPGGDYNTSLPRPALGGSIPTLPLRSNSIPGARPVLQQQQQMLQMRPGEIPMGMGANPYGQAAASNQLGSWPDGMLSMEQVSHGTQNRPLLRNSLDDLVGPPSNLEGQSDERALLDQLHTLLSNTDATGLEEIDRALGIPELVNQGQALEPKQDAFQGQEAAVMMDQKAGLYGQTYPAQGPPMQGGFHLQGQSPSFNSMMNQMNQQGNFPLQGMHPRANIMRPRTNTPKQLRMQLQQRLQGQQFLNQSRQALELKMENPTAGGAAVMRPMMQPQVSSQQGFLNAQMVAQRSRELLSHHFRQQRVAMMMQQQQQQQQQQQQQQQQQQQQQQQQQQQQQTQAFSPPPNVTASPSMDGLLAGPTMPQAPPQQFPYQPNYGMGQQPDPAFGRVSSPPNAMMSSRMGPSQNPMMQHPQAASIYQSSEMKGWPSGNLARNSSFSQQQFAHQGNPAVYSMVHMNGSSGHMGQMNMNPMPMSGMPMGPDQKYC

Consider `FC(F)(F)c1cccc(NC(=S)N(CCCN2CCCC2)Cc2cccn2Cc2ccc(Cl)cc2)c1`, for which the inhibition in experiment [1] is -14.5%; in experiment [2], 0.12%.

With `CCc1ccc([C@@H]2CC(=O)[C@@H]3CN(S(=O)(=O)c4ccccc4C)[C@H](c4ccc(Cl)cc4)C[C@@H]3N2S(=O)(=O)c2ccc(C)cc2)cc1`, the inhibition was 15.5% in experiment [1] and 4.71% in experiment [2].

Consider `COc1ccccc1C(=O)OCC(=O)c1ccc(CNC(C)=O)s1`, for which the inhibition in experiment [1] is 10.4%; in experiment [2], -0.94%.

On to `O=C(NC(=S)NNC(=O)c1cc2ccccc2cc1O)c1ccco1`, for which the figures for the inhibition in experiment [1] and in experiment [2] were 26.9% and 61.6% (active), respectively.

Take `CC#CC[N+](C)(C)CCCCCCCCCC`: the inhibition is 4.4% in experiment [1] and 16.9% in experiment [2].

For the compound `Cc1ccc(C2(c3ccc(C)cc3)CC2C(=O)Nc2ccc([N+](=O)[O-])cc2O)cc1` (stereo unspecified), the inhibition in experiment [1] is 11.3%; in experiment [2], 19.4%.

With `CCCc1[nH]nc2c1C(c1ccc(Br)s1)C(C#N)=C(N)O2` (stereo unspecified), the figures for the inhibition in experiment [1] and in experiment [2] were 8.21% and 25.7%, respectively.

Consider `CCOC(=O)c1c(C)[nH]c(C(=O)N/N=C\c2ccccc2O)c1C`, for which the values for the inhibition in experiment [1] and in experiment [2] were 11.6% and 12.8%, respectively.

In the case of `C=CCSc1nsc(NC(=O)Nc2ccc(F)cc2)n1`, the inhibition was -4.43% in experiment [1] and -4.12% in experiment [2].

For the compound `COc1ccc(CN(C)C(=O)c2cccc(NC(=O)CC3SC(N4CCCCC4)=NC3=O)c2)c(OC)c1` (stereo unspecified), the results for the inhibition in experiment [1] and in experiment [2] were 26.9% and 30.3% (active), respectively.

Consider `CCOC(=O)c1c(-c2ccccc2)oc2ccc(O)c(CN3CCOCC3)c12`, for which the inhibition was -5.57% in experiment [1] and 4.57% in experiment [2].

As to `CCOC(=O)c1c(C)sc2c1N(C(=O)CCl)c1cc(Cl)ccc1S2`, the inhibition in experiment [1] was -14.3%; in experiment [2] it was 1.53%.

For `COc1ccc(Nc2nc(-c3ccccc3)nc3ccccc23)cc1S(=O)(=O)N1CCOCC1`, the inhibition is 7.91% in experiment [1] and 1.3% in experiment [2].

Turning to `O=C(N/N=C/c1cc(Br)ccc1O)c1cccc(N2CCCC2=O)c1`, the inhibition in experiment [1] was 1.45%; in experiment [2] it was 30.7% (active).

As to `Cc1ccc2[nH]c(C(=O)N/N=C/c3ccccc3O)c(C)c2c1`, the inhibition is 65.9% (active) in experiment [1] and 67.7% (active) in experiment [2].

For `Cc1cc(C(F)(F)F)c(C#N)c(SCC(=O)Nc2nc3ccccc3s2)n1`, the inhibition was 49.7% (active) in experiment [1] and 37.2% (active) in experiment [2].

For `COc1ccccc1NS(=O)(=O)c1cc(NC(=O)c2[nH]c(C)c(C(C)=O)c2C)ccc1N1CCOCC1`, the inhibition in experiment [1] was 15.5%; in experiment [2] it was -14.8%.

For the compound `CCOc1cc(C(=O)N2CCC(CC3CC(c4ccc(Cl)cc4)=NO3)(C(=O)NCC3CCCCC3)CC2)cc(OCC)c1OCC` (stereo unspecified), the inhibition is 6.12% in experiment [1] and 7.56% in experiment [2].

As for `COc1cc(C(=O)NC2CCCc3c2cnn3-c2ccccc2F)cc(OC)c1OC` (stereo unspecified), the results for the inhibition in experiment [1] and in experiment [2] were 2.41% and 21%, respectively.

With `O=C(Cc1ccccc1)NNC(=O)Nc1cccc(Cl)c1`, the inhibition in experiment [1] is 10.6%; in experiment [2], -0.2%.

For the compound `CC(C)[C@@H]1CC[C@@H](C)C[C@H]1OC(=O)C[n+]1cc(-c2ccc(Cl)cc2)n2c1CCCCC2`, the inhibition is 10.3% in experiment [1] and 20.6% in experiment [2].

As for `CC1CCCC=CC2CC(OC(=O)CN(C)C)CC2C(O)C=CC(=O)O1` (stereo unspecified), the figures for the inhibition in experiment [1] and in experiment [2] were 65.1% (active) and 71.2% (active), respectively.

`Cc1cc(C(=O)N2CCN(c3ccccn3)CC2)no1`: the inhibition in experiment [1] was 4.36%; in experiment [2], -9.5%.

In the case of `COc1cccc2[nH]c(=O)c(-c3ccccc3)cc12`, the results for the inhibition in experiment [1] and in experiment [2] were -103% and -36.1%, respectively.

On to `O=C1c2cccc(NCCNCCO)c2C(=O)c2cccc(NCCNCCO)c21`, for which the inhibition in experiment [1] is -30.9%; in experiment [2] it was 37.6% (active).

In the case of `O=C(Nc1ccc(N2CCN(c3ncccc3C(F)(F)F)CC2)nc1)c1cccs1`, the inhibition in experiment [1] was -7.92%; in experiment [2], 7.03%.

In the case of `N#CCc1ccc(NC(=O)c2ccc(S(=O)(=O)N3CCOCC3)cc2)cc1`, the inhibition was -11.6% in experiment [1] and -6.42% in experiment [2].

For the compound `CCOC(=O)Cc1[nH]nc2c1C(c1cccc(OC)c1OC)C(C#N)=C(N)O2` (stereo unspecified), the inhibition in experiment [1] is -9.29%; in experiment [2], 0.25%.

In the case of `CCN(CC)c1ccc(Nc2nc(N3CCOCC3)c3ccccc3n2)cc1`, the inhibition in experiment [1] was 4.45%; in experiment [2], 20.2%.

`CN1C(=O)C2(C(C#N)=C(N)N(c3cc(Cl)cc(Cl)c3)C3=C2C(=O)CC(C)(C)C3)c2ccccc21` (stereo unspecified): the inhibition in experiment [1] is 46.5% (active); in experiment [2], 25.6%.

In the case of `Cc1ccc(CNC(=O)CCc2ccc(S(=O)(=O)NC3CCCCC3)cc2)cc1`, the inhibition was 0.11% in experiment [1] and 0.04% in experiment [2].

Take `COc1ccc(C(=O)Nc2nc(-c3ccccn3)cs2)cc1S(=O)(=O)N1CCOCC1`: the inhibition in experiment [1] was 18.3%; in experiment [2], -11.1%.

On to `O=C(Nc1ccc(OC(F)(F)F)cc1)Nc1cccc([N+](=O)[O-])c1`, for which the inhibition in experiment [1] is -15.5%; in experiment [2], 1.65%.

On to `CC(C)C[C@H]1CNC(=S)N1C[C@H]1CCCN1C[C@H](Cc1ccc(O)cc1)N1C[C@H](CC(C)C)N(CC2CCCCCC2)C1=S`, for which the values for the inhibition in experiment [1] and in experiment [2] were 21.1% and 16.3%, respectively.

For `C#CC(=O)N(c1cc(OC)ccc1OC)C(C(=O)NC1CCCC1)c1cccs1` (stereo unspecified), the inhibition in experiment [1] was 49.7% (active); in experiment [2], 7.33%.

`COc1ccc(-c2cc(C(=O)NNC(=S)NC(=O)c3c(-c4ccccc4)noc3C)[nH]n2)cc1`: the inhibition in experiment [1] was 6.16%; in experiment [2], -3.86%.

In the case of `COc1ccc(S(=O)(=O)NCc2ccncc2)cc1NC(=O)c1ccc(Cl)cc1`, the inhibition is 14.2% in experiment [1] and 4.55% in experiment [2].

On to `O=C(N/N=C/c1c(O)ccc2ccccc12)c1ccc(Br)o1`, for which the values for the inhibition in experiment [1] and in experiment [2] were 57.3% (active) and 43.2% (active), respectively.

Consider `COc1ccc(-n2nc(C(=O)NCC(=O)NCC3COc4ccccc4O3)c3ccccc3c2=O)cc1OC` (stereo unspecified), for which the inhibition in experiment [1] was -4.76%; in experiment [2], -7.63%.

Take `Cc1cc(Br)cc(/C=N/NC(=O)c2ccc3c(c2)OCO3)c1O`: the inhibition in experiment [1] was 18.9%; in experiment [2] it was 26.3%.

Turning to `Cc1ccc(S(=O)(=O)NCc2ccc(C(=O)N3CCN(c4ccc([N+](=O)[O-])cc4)CC3)cc2)cc1`, the inhibition in experiment [1] is 17%; in experiment [2] it was 36.9% (active).

For the compound `Cc1nccc(-c2ccc(-n3cnc4ccccc43)cc2)n1`, the figures for the inhibition in experiment [1] and in experiment [2] were 23.8% and 12.4%, respectively.

For `COc1ccc2nc(C)cc(SCC(=O)N/N=C/c3ccc(O)cc3O)c2c1`, the inhibition in experiment [1] is 24.1%; in experiment [2] it was 18.7%.

Turning to `Brc1ccc2ncc3ccccc3c2c1`, the inhibition in experiment [1] was 40.2%; in experiment [2], 19.1%.

`COC(=O)Cc1[nH]n(-c2nc3ccccc3s2)c(=O)c1C(C)=Nc1ccc(C)cc1`: the inhibition in experiment [1] is 90.5% (active); in experiment [2], 87.1% (active).

For the compound `O=C(C1=C(O)C(=O)N(CCN2CCOCC2)C1c1cccc([N+](=O)[O-])c1)c1cccs1` (stereo unspecified), the inhibition in experiment [1] is -8.15%; in experiment [2] it was -1.72%.

For the compound `Oc1c(CN2CCCCC2)cc(COCc2ccccc2)c2cccnc12`, the inhibition is 75.2% (active) in experiment [1] and 66.7% (active) in experiment [2].

Turning to `CC(C)(CC(=O)O)CC(=O)Nc1ccc(Oc2ccc(C(C)(C)C)cc2)nc1`, the inhibition in experiment [1] is 3.47%; in experiment [2], 0.08%.

For the compound `Clc1ccc2nnnc(-c3ccccc3)c2c1`, the inhibition in experiment [1] is 65.8% (active); in experiment [2] it was 68% (active).

As to `Cc1ccc(S(=O)(=O)N(C)c2ccc(OCC(=O)OCc3c(C)noc3C)cc2)cc1`, the inhibition in experiment [1] was -4.68%; in experiment [2], -6.86%.

On to `Cc1c(Cl)cccc1NC(=O)CCC(=O)N/N=C/c1ccc[nH]1`, for which the inhibition in experiment [1] was 13.6%; in experiment [2], 14.5%.

Consider `Cc1ccccc1OCc1n(CC(=O)OC2CC(C)CCC2C(C)C)c2ccccc2[n+]1C` (stereo unspecified), for which the inhibition in experiment [1] is 13%; in experiment [2], 22.8%.

As to `Cn1nc(C(F)(F)F)c(-c2ccc(Br)cc2)c1NC(=O)c1ccco1`, the inhibition is 7.4% in experiment [1] and -1.15% in experiment [2].

As to `CC1=C(NCCc2ccccc2)CCC1=O`, the inhibition in experiment [1] was 0.47%; in experiment [2] it was -7.31%.

Turning to `O=C(N/N=C\c1cc(Br)ccc1O)c1ccc(S(=O)(=O)N2CCCCC2)cc1`, the inhibition is 72.3% (active) in experiment [1] and 74.8% (active) in experiment [2].

On to `CCOC(=O)c1c(NC(=S)N2CCN(C)CC2)sc2c1CCN(C(=O)OCC)C2`, for which the values for the inhibition in experiment [1] and in experiment [2] were 35.5% and 40.1% (active), respectively.

As for `CC1=[N+]([O-])C(C)(C)CC(C)(C)c2ccccc21`, the inhibition was 3.29% in experiment [1] and 6.25% in experiment [2].

For `CSc1cccc(N/C(=N/S(=O)(=O)c2ccccc2)NN)c1`, the inhibition was 5.54% in experiment [1] and 0.02% in experiment [2].

With `COc1c(Cl)cc(Cl)cc1/C=C/C(=O)c1ccc(NC(=O)c2cccs2)cc1`, the inhibition is 48.7% (active) in experiment [1] and 26.6% in experiment [2].

Turning to `CC1Cc2cc(-c3csc(NC(=O)Cc4ccccc4)n3)ccc2N1S(C)(=O)=O` (stereo unspecified), the results for the inhibition in experiment [1] and in experiment [2] were 23.8% and 24.3%, respectively.

Turning to `O=C(CN1C(=O)C(=O)N(C2CCCC2)C1=O)Nc1ccccc1OC(F)F`, the inhibition was 10.1% in experiment [1] and -11.8% in experiment [2].

Take `O=C(NCCc1ccccn1)C(F)(F)C(F)(F)C(F)(F)C(F)(F)C(F)(F)C(F)(F)C(F)(F)C(F)F`: the inhibition in experiment [1] was 9.78%; in experiment [2], -4.16%.

For `CCOc1ccc(N2C(=O)/C(=C/c3cc(OC)c(OC)c(OC)c3)N(CC(=O)OC)C2=S)cc1`, the values for the inhibition in experiment [1] and in experiment [2] were 18.9% and 12.7%, respectively.

In the case of `COc1cccc(CNC(=O)c2cc3c(c(-c4cccc(-c5cccc(C#N)c5)c4)n2)[C@H](CCO)N(S(=O)C(C)(C)C)C3)c1` (stereo partly specified), the inhibition in experiment [1] was -23%; in experiment [2], 0.36%.

`Cc1cccc(NNC(=O)C(=O)NNc2cccc(C)c2)c1`: the inhibition in experiment [1] is 18.6%; in experiment [2], 24.3%.

`Cc1ccc(-c2nc(CS(=O)CC(=O)NCCCN3CCN(Cc4ccccc4)CC3)c(C)o2)cc1` (stereo unspecified): the figures for the inhibition in experiment [1] and in experiment [2] were 20.1% and 8.49%, respectively.

On to `CCOc1cccc(/C=N/NC(=O)c2cc(-c3cccn3C)n[nH]2)c1O`, for which the results for the inhibition in experiment [1] and in experiment [2] were 26% and 40% (active), respectively.

In the case of `CCCCCn1c(=O)[nH]c2cc(C(=O)N3CCN(c4ccc(C(C)=O)cc4)CC3)ccc2c1=O`, the inhibition is 0.25% in experiment [1] and 21.7% in experiment [2].
